# A selection: hits, their analogues and other compounds. The true share with any hit is near 11%.
# HCV inh: inhibitors of hepatitis C virus infection. Huh7.5.1 HCVcc-Cre infection, luciferase reporter, 44 h. Potency, µM (titrated, usually from 41.8 µM), without a hit: at the top dose activity change, negative = inhibition, hits mostly inhibitors. 340,000 compounds, 3.4% hits
#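 Luciferase read-out (15 sec integration) after a 15 min room-temperature substrate step quantifies HCVcc-Cre infection. Cells, 1,000 per well, had compound added 4 h post-plating, then virus at ~0.5 moi, and were cultured 44 h.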
# Pf growth 96h: P. falciparum growth inhibition at 96 hours; 320,000 compounds, 6.9% hits; Potency, µM (top dose mostly 28.7 µM), without a hit: top-dose activity change, negative = inhibition, most hits filed as inhibitors; P. falciparum luciferase reporter growth, 96 h
#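 Erythrocytes infected with luciferase-expressing P. falciparum were dispensed at 2% hematocrit and 0.05% parasitemia (final), then incubated with compounds 96 hours at 37 C in 5% CO2. Luminescence after detection reagent addition reported growth.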
# Pf growth 48h: P. falciparum growth inhibition at 48 hours (one generation); 310,000 compounds, 5.9% hits; P. falciparum luciferase growth in erythrocytes, 48 h; Potency, µM (titrated, usually from 28.7 µM), inactives show at the highest dose activity change, negative = inhibition, actives largely listed as inhibitors; AID 504832
#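 Firefly luciferase activity from engineered P. falciparum reports growth; inhibitors lower the luminescent signal. Cultures contained 2% hematocrit erythrocytes at 0.1% final parasitemia.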
# AMA1 RON2 block: disrupts binding of P. falciparum AMA1 to RON2; AlphaScreen AMA1-biotinylated RON2 peptide binding; Potency, µM (titrated, usually from 58.2 µM), inactives show top-dose activity change, negative = inhibition, hits mostly inhibitors; 360,000 compounds, 0.2% hits; AID 720542;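 note: 0% = vehicle wells and -100% = peptide control; nearly all actives have a fitted effect of over 45% in size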
#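 AMA1 (3D7) with his tag at 25 nM final met compounds first, then biotinylated RON2 peptide at 25 nM; detection used donor plus acceptor beads, 10 µg/mL apiece, read by AlphaScreen after 30 min at room temperature.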
# An asterisk follows results filed as active; ? = inconclusive; / = no result shown; [ ] = dose if it differs, or a comment. Calls come from the whole dose curve; as a rule, active = well fitted curve in the direction sought with a large enough effect; inconclusive = small, poorly fitted or top-dose-only effect, or another doubt; inactive = no such curve, though single readings can be large; an effect the other way counts as inactive or inconclusive. Unless noted, % is set by controls: 0 for no effect and ±100 for the full control effect; potency is the fitted concentration of half-maximal effect.
SMILES,HCV inh,Pf growth 96h,Pf growth 48h,AMA1 RON2 block
Cc1ccc(S(=O)(=O)N(C)c2ccc(C(=O)NCC(c3cccs3)N3CCOCC3)cc2)cc1 (stereo unspecified),/,10µM*,?,-5%
COc1cc(C(=O)N2CCc3ccccc32)ccc1OCc1c(C)noc1C,?,?,?,-3%
CC1CCCC/C1=N/Nc1ccc([N+](=O)[O-])cc1[N+](=O)[O-] (stereo unspecified),6%,237%,/,-19%
CCC(C)NC(=O)c1ccc(CSCc2ccccc2Cl)o1 (stereo unspecified),?,18%,7.4µM*,-6%
COc1ccc(/C=C(\NC(=O)c2ccc(OC)cc2)C(=O)Nc2ccccc2C(=O)O)cc1,10%,35%,24%,3%
O=C(NCc1ccco1)c1ccccc1O,13%,10µM*,-34%,-2%
COCCn1c(SCC(=O)NCc2ccc3c(c2)OCO3)nc2ccccc2c1=O,-11%,4%,-11%,0%
O=C(c1ccc(N2CCN(C(=O)c3ccccc3Br)CC2)cc1)c1cccc(F)c1,?,9.3µM*,?,15%
CN(C)c1ccc(C=C2C=Cc3ccccc32)cc1,-14%,/,/,?
COc1cc([N+](=O)[O-])ccc1NC(=O)CN(C)C,?,34%,-10%,2%
CCc1cc2c(=O)c(-c3nc4ccccc4n3C)coc2c(CN2CCOCC2)c1O,-19%,/,-9%,11%
COc1ccc(CN2C(=O)CC(=O)NC2=O)cc1,23%,4.1µM*,1%,2%
O=C(CN(C1CCCCC1)S(=O)(=O)c1ccccc1)NCc1cccnc1,5%,9.3µM*,-30%,1%
CCn1c(=O)n(CC)c2cc(N3CCCC3)c(NC(=O)c3ccc(OC)c(Br)c3)cc21,?,-22%,13µM*,-24%
Cc1cccc(C(=O)OCC(=O)c2c(N)n(CC(C)C)c(=O)n(C)c2=O)c1O,?,?,?,-8%
COc1ccc(C(CCNCc2ccc(N(C)C)cc2)c2ccccc2)cc1 (stereo unspecified),?,?,15µM*,20µM*
O=S(=O)(Nc1ccc(S(=O)(=O)N2CCCC2)cc1)c1ccc(F)cc1F,-5%,/,/,-12%
CCOc1ccc(CCNC(=O)CCn2cccc2)cc1OCC,-17%,1.7µM*,?,-8%
CCc1nc(SCC(=O)Nc2c(C)nn(C)c2C)c2cnn(-c3ccccc3)c2n1,/,-22%,-17%,/
O=C(CSc1nnnn1C1CCCC1)NCc1ccc2c(c1)OCO2,11%,10µM*,4%,8%
O=c1c2cc(NC(=S)N3CCC(N4CCCCC4)CC3)ccc2nc2n1CCCCC2,1%,8%,-16%,4%
O=C(c1cn(-c2ccccc2)nc1-c1ccc(F)cc1)N1CCOCC1,-16%,10%,-4%,-9%
COc1ccccc1NC(=S)N(Cc1cccnc1)Cc1ccco1,7%,-1%,12µM*,-2%
Nc1cccc(N=[N+]([O-])c2cccc(N)c2)c1,20%,/,/,-6%
COc1ccccc1-c1csc(C(NC(C)=O)c2ccc(F)c(F)c2)n1 (stereo unspecified),/,/,/,6%
SMILES,HCV inh,Pf growth 96h,Pf growth 48h,AMA1 RON2 block
CC(C)(C)c1ccc(NC(=O)CSc2n[nH]c(=O)n2-c2cccnc2)cc1,-1%,2%,-4%,-4%
Nc1nc(Nc2cccc(Cl)c2)n[nH]1,?,?,1%,0%
CCC(c1nnnn1CCOC)N(Cc1cc2cc(C)c(C)cc2[nH]c1=O)CC1CCCO1 (stereo unspecified),10%,15µM*,/,0%
COc1ccc(/C=C2/CCC(CN3CCOCC3)C2=O)cc1 (stereo unspecified),5µM*,/,/,-4%
O=C(NN=C1CCCCCCCCCCC1)c1ccccc1F,0%,3%,2%,11%
O=C(c1cc([N+](=O)[O-])ccc1Cl)N1CCN(c2ccc([N+](=O)[O-])cc2)CC1,?,-14%,10%,-2%
CC1CN(S(=O)(=O)c2cccc(C(=O)Nc3ccc(S(=O)(=O)NC4=NCCCCC4)cc3)c2)CC(C)O1 (stereo unspecified),-21%,?,13µM*,-17%
CCOC(=O)N1CCC(N(CCN(C)C)C(=S)Nc2cccc(C)c2)CC1,13%,-2%,15%,26%
